Only some compounds are listed: those with a hit (about 3.1% of all), similar ones and a draw of the others.
TWEAK-Fn14 inh – TWEAK-Fn14 signaling inhibition | TWEAK-stimulated Fn14 reporter cells, luciferase luminescence, 8 h | inhibition, % at 10 µM | actives 2% (n = 360,000); in the data active = inhibition above about 50%
LMP1 NFkB inh – reduces LMP1-driven NF-kappaB luciferase signal; LMP1-induced NF-kappaB luciferase reporter cells, luminescence; inhibition, % at 12.5 µM; actives 0.69% (n = 350,000); AID 504558; in the data active = inhibition above about 41%; inconclusive = no clear call, values can overlap the other calls;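 also: 0% = neutral control wells and 100% = reference inhibitor control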
TROY signal inh – inhibitors of TROY-dependent NF-kB signaling; Q293 LMP1-TROYcd NF-kB luciferase reporter, 4 h; inhibition, % at 10 µM; actives 0.98% (n = 360,000);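 active = compounds whose plate-normalised and pattern-corrected inhibition of the luciferase reporter signal at the single screening dose is 50% or more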
PAX8 reporter – lowers PAX8-driven luciferase in RMG-I cells; RMG-I TPO-luciferase reporter, SteadyGlo, 24 h; inhibition, % at 12.6 µM; actives 1.2% (n = 360,000);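 active = mean replicate inhibition at least 60% with every replicate also reaching 60%; inconclusive = only one of the two criteria is met; inactive = mean below 60% and not all replicates reaching 60%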;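 also: luciferase light reporting Pax8 driven TPO promoter activity; plate controls were median of neutral control wells for no effect and mitoxantrone controls for full effect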
LGR2 inh – inhibitors of bursicon-induced Drosophila LGR2 receptor cAMP signaling | HEK293 LGR2, CRE-luciferase, bursicon-stimulated, 4 h | inhibition, % at 9.99 µM | actives 0.35% (n = 380,000) | AID 720647;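 active = drop in luminescence signal, shown as inhibition above about 50% in the replicate tests, limit read from the data, passing the limit was not always enough; inconclusive = probably only some replicates passing the limit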;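 also: agonist challenge used bursicon conditioned medium at about half maximal strength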
EWS-Fli block – EWS/Fli transcriptional activity inhibition. A673 NR0B1-luciferase reporter, viability-normalised. inhibition, % at 12.6 µM. actives 0.67% (n = 350,000). AID 651661;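 active = mean inhibition of at least 50% after viability correction, with every replicate also passing that limit; inconclusive = mean reaches 50% but only one of two replicates passes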;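 also: firefly luciferase signal divided by Alamar Blue viability fluorescence both relative to DMSO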
Active calls of the source: *.

What do the screens show for `C[C@@H]1CN([C@H](C)CO)C(=O)Cc2cc(NS(=O)(=O)c3cccs3)ccc2O[C@@H]1CN(C)S(=O)(=O)c1cn(C)cn1`?
PAX8 reporter: -29; LGR2 inh: 23; EWS-Fli block: 0

Results for Nc1ccccc1SC(CC(=O)c1ccccc1)c1ccccc1 (stereo unspecified) ?
TWEAK-Fn14 inh: 1; LMP1 NFkB inh: -21; TROY signal inh: -47

What do the screens show for `O=C(C[C@H]1C[C@H]2c3cc(NC(=O)Nc4ccccc4)ccc3O[C@H]2[C@H](CO)O1)NCC1CC1`?
LGR2 inh: 0; EWS-Fli block: 3

Results for COc1cc2nc(NC(=O)c3ccc(F)cc3Cl)sc(=O)c2cc1OC ?
TWEAK-Fn14 inh: 64*; LMP1 NFkB inh: 3; TROY signal inh: -4

How did C[C@@H]1CCCCO[C@H](CN(C)Cc2ccc3c(c2)OCO3)[C@H](C)CN([C@H](C)CO)C(=O)c2cc(NC(=O)Nc3ccc(F)cc3)ccc2O1 do in these assays?
PAX8 reporter: 66*; LGR2 inh: 20; EWS-Fli block: 3

Results for CC(=O)C1=NN(c2ccccc2)C(c2ccc3c(c2)OCO3)N1c1ccc(N2CCOCC2)cc1 (stereo unspecified) ?
TWEAK-Fn14 inh: 1; LMP1 NFkB inh: -2; TROY signal inh: -5; PAX8 reporter: 6; LGR2 inh: 6

How did Cc1noc(C)c1NC(=O)Nc1ccc2c(c1)C(=O)N([C@H](C)CO)C[C@@H](C)[C@H](CN(C)C(=O)Nc1cccc3ccccc13)OCCCC[C@H](C)O2 do in these assays?
PAX8 reporter: 12; LGR2 inh: 6; EWS-Fli block: 39

What do the screens show for `COC(=O)Cc1ccc(NC(=O)c2ccc(C(C)(C)C)cc2)cc1`?
TWEAK-Fn14 inh: 45; LMP1 NFkB inh: 48*; TROY signal inh: 19

Results for Cc1noc(C)c1NC(=O)N(C)C[C@@H]1OCCCC[C@@H](C)Oc2ccc(NS(=O)(=O)c3c(C)noc3C)cc2C(=O)N([C@@H](C)CO)C[C@H]1C ?
PAX8 reporter: 0; LGR2 inh: 18; EWS-Fli block: -8

How did CCCN1C[C@@H](C)[C@@H](OC)CN(C)C(=O)c2cc(NC(=O)Nc3ccccc3F)ccc2OC[C@@H]1C do in these assays?
PAX8 reporter: -3; LGR2 inh: -14; EWS-Fli block: 2

What do the screens show for `COc1ccccc1NC(=O)CC(c1ccc(OC(C)C)cc1)c1ccccc1OC` (stereo unspecified)?
TWEAK-Fn14 inh: 4; LMP1 NFkB inh: 54*; TROY signal inh: 7; PAX8 reporter: -2; LGR2 inh: 12

Results for C[C@H](CO)N1C[C@H](C)[C@H](CN(C)CC2CCCCC2)OCCCC[C@H](C)Oc2ccc(NC(=O)Nc3ccccc3)cc2C1=O ?
PAX8 reporter: 97*; LGR2 inh: 13; EWS-Fli block: 22

Results for O=C(Cn1ncc(Cl)c(Cl)c1=O)N1CCN(Cc2ccccc2)CC1 ?
TWEAK-Fn14 inh: 87*; LMP1 NFkB inh: 88*; TROY signal inh: 56*; PAX8 reporter: 73*; LGR2 inh: 104*; EWS-Fli block: 67*

How did Brc1ccc(OCc2ccccc2)c(CNCc2ccncc2)c1 do in these assays?
TWEAK-Fn14 inh: 27; LMP1 NFkB inh: 6; TROY signal inh: 52*; LGR2 inh: 1

What do the screens show for `CCN1CCN(c2ccc(NC(=O)c3ccc([N+](=O)[O-])o3)cc2Cl)CC1`?
TWEAK-Fn14 inh: 24; LMP1 NFkB inh: -37; TROY signal inh: -9; PAX8 reporter: 83*; LGR2 inh: -37; EWS-Fli block: 33

What do the screens show for `CCCCSc1nc2c(cc1C#N)CCC2`?
TWEAK-Fn14 inh: -10; LMP1 NFkB inh: -7; TROY signal inh: -43; LGR2 inh: -15

What do the screens show for `Cc1ccccc1CN(C)C[C@H]1OCc2cnnn2CCCC(=O)N([C@H](C)CO)C[C@@H]1C`?
PAX8 reporter: -6; EWS-Fli block: 3

What do the screens show for `O=C1C=C(Nc2ccccc2)C(=O)c2ccccc21`?
TWEAK-Fn14 inh: 17; LMP1 NFkB inh: -23; TROY signal inh: -49; LGR2 inh: 19; EWS-Fli block: -35

Results for N/C(=N\c1nc2ccccc2o1)NC(=O)/C=C/c1ccccc1 ?
TWEAK-Fn14 inh: 55*; LMP1 NFkB inh: 13; TROY signal inh: 40; PAX8 reporter: -2; LGR2 inh: 3; EWS-Fli block: -11

What do the screens show for `Cc1ccccc1CNC(=O)C1CCCN(c2nnc(C)c3c(C)n(-c4ccccc4)nc23)C1` (stereo unspecified)?
TWEAK-Fn14 inh: -16; LMP1 NFkB inh: -3; TROY signal inh: 28; PAX8 reporter: 95*; LGR2 inh: 15; EWS-Fli block: 40

Results for CC(=O)c1c(O)cc(O)cc1CC(=O)O ?
TWEAK-Fn14 inh: 9; LMP1 NFkB inh: -28; TROY signal inh: -6; LGR2 inh: 3; EWS-Fli block: -2

What do the screens show for `Cc1ccc(-n2c(Cl)c(Cl)nc(Cl)c2=O)cc1`?
TWEAK-Fn14 inh: 102*; LMP1 NFkB inh: 72*; TROY signal inh: 63*

Results for O=C(CCn1c2c(c3ccccc31)CCCC2)NNC(=O)c1cccc([N+](=O)[O-])c1 ?
TWEAK-Fn14 inh: 3; LMP1 NFkB inh: 10; TROY signal inh: 7; PAX8 reporter: 2; LGR2 inh: -4

Results for O=[N+]([O-])c1cccnc1S(=O)(=O)c1ccccc1 ?
TWEAK-Fn14 inh: 95*; LMP1 NFkB inh: -2; TROY signal inh: 46; PAX8 reporter: 110*; LGR2 inh: 12; EWS-Fli block: 44

What do the screens show for `COc1ccccc1C1CCN(c2cc(O)ccc2[N+](=O)[O-])CC1`?
TWEAK-Fn14 inh: -9; LMP1 NFkB inh: -4; TROY signal inh: 57*; PAX8 reporter: -7; LGR2 inh: -12; EWS-Fli block: 7

Results for C=CCNC(=S)N/N=C(\C)c1ccccn1 ?
TWEAK-Fn14 inh: 108*; LMP1 NFkB inh: 80*; TROY signal inh: -42; PAX8 reporter: 95*

Results for CCOc1ccccc1NC(=O)N1CCc2ccccc2C1 ?
TWEAK-Fn14 inh: -7; LMP1 NFkB inh: 2; TROY signal inh: 7; LGR2 inh: 2; EWS-Fli block: -1

What do the screens show for `O=C(Nc1ccc(Cc2ccncc2)cc1)C1CCC(N2C(=O)C3C4C=CC(C5CC45)C3C2=O)CC1` (stereo unspecified)?
TWEAK-Fn14 inh: 47; LMP1 NFkB inh: -13; TROY signal inh: 53*; PAX8 reporter: -83

How did COc1ccc(C(=O)c2ccccc2)c2c(O)ccc(C(=O)c3ccccc3)c12 do in these assays?
TWEAK-Fn14 inh: 57*; LMP1 NFkB inh: 22; TROY signal inh: 49

What do the screens show for `CCCC1(CCC)NC(=O)N(CC(=O)c2cc(C)n(-c3ccc4c(c3)OCO4)c2C)C1=O`?
TWEAK-Fn14 inh: -1; LMP1 NFkB inh: -31; TROY signal inh: -26; PAX8 reporter: 1; LGR2 inh: -21

Assay outcomes from PubChem BioAssay.
